Measured values taken from PubChem BioAssay AID720509 (The Scripps Research Institute Molecular Screening Center, 2013).
Among all 370,000 compounds or so, about 760 (0.21%) were called active.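 The calls were made as follows: active = inhibition above a per-campaign cutoff: mean of compounds within control limits plus 3 SD (cut at about 15% in these data); inactive = the rest.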 Many of the other results were omitted from the sample, so actives are more common in it than they were.

Each molecule was assayed against Fibrinogen beta chain (Homo sapiens) (UniProt P02675) (assay: inhibitors of Tn6 peptide binding to fibrin DD(E), primary screen, biochemical, fluorescence polarization, human fibrin, Tn6 probe (AID 720509;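 also: 0% = median of all compound wells on the plate and 100% = blocking peptide control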)). Conditions: Fibrin DD(E) TRITC-Tn6 fluorescence polarization displacement; at 8.3 µM; hits give high values.
Sequence of Fibrinogen beta chain (Homo sapiens) (P02675 whole entry, looked up): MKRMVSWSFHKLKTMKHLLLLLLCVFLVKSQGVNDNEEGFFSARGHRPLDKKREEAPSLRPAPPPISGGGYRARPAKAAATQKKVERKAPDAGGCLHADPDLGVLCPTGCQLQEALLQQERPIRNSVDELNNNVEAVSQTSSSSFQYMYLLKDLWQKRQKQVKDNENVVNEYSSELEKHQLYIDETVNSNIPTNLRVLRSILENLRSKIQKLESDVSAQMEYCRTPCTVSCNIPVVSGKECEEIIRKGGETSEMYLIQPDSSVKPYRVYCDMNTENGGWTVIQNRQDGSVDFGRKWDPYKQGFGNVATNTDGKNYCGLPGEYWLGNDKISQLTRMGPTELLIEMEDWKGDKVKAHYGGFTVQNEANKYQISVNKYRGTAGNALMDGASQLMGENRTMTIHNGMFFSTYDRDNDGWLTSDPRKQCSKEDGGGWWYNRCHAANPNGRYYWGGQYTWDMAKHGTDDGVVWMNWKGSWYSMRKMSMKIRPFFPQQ

**Q.** How did the inhibition turn out when `CC1CNCCN1c1ccc(Cl)cc1` (stereo not given) was run?
**A.** Its inhibition is 0.71% (inactive).

**Q.** With `CC(=O)C1(O)CCC2C3CCC4=C(Cl)C(=O)CCC4(C)C3CCC21C` (stereo not given) as the molecule, how does the inhibition read?
**A.** The inhibition was -1.79% (inactive).

**Q.** For `COc1ccc2c(c1O)-c1cccc3c1[C@@H](C2)N(C)CC3`, which inhibition is on record?
**A.** Its inhibition is 15.8% (active).

**Q.** For `COc1ccccc1-n1c(O)c(C=NC2CC2)c(=O)[nH]c1=O`, which inhibition is on record?
**A.** Its inhibition is -5.91% (inactive).

**Q.** `Fc1cccc(F)c1CN1CCN(Cc2c(F)cccc2F)CC1` was tested. Which inhibition did it give?
**A.** Its inhibition is -1.68% (inactive).

**Q.** With `COC1=C[C@@H]2[C@@H]3Cc4ccc(OC)c(O)c4[C@]2(CCN3C)CC1=O` as the molecule, how does the inhibition read?
**A.** Its inhibition is 5.14% (inactive).

**Q.** Which inhibition does the source give for `Cc1cc(N2CCNC[C@@H]2C)ccc1N1CC[C@H](O)C1` here?
**A.** The inhibition was 15.6% (active).

**Q.** How did the inhibition turn out when `OC(Cn1c2ccccc2c2ccccc21)C[n+]1ccccc1` (stereo not given) was run?
**A.** The inhibition was -10% (inactive).

**Q.** How did the inhibition turn out when `COc1c(O)ccc2c1-c1c3c(cc4c1C(C2)N(C)CC4)OCO3` (stereo not given) was run?
**A.** The inhibition was 0.43% (inactive).

**Q.** With `CO[C@H]([C@H](C)/C=C/N(C)C=O)[C@@H](C)C(=O)CC[C@H](C)[C@H](O)[C@H](C)[C@H]1OC(=O)/C=C/C(C)=C/[C@H](O)[C@H](OC)C[C@@H]2C=CC[C@@H](C[C@H](OC)[C@@]3(CO3)[C@@H](OC)C[C@@H](OC)[C@@H]1C)O2` as the molecule, how does the inhibition read?
**A.** The inhibition was 1.04% (inactive).
